From PubChem BioAssay AID2685 (National Center for Advancing Translational Sciences (NCATS), 2010)
The whole screen tested about 320,000 compounds, of which about 2,100 (0.66%) were called active. Another 53% or so got no clear call; they are omitted. The call rests on the fitted dose curve; in most records, active means well fitted inhibition curve with a large enough effect in the signal ratio, with a control signal flat (not every such curve was filed as active); inconclusive means small, poorly fitted or top-dose-only effect, or effect the other way, or a change in a side signal; inactive means flat fitted curve, though single readings scatter; the % refers to the signal ratio. The sample as a whole holds a higher share of actives than the screen did.

assay: qHTS Assay for Lipid Storage Modulators in Drosophila S3 Cells; conditions: BODIPY lipid droplet fluorescence, 18-24 h, cells fed with added oleic acid; cell number change: measured here: cell count max response; series mostly up to 46.1 µM; lipid storage change, negative = inhibition: at the top concentration;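 on cell number change: cells counted by Cell Tracker Red CMTPX staining in the red channel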; on lipid storage change, negative = inhibition: on the % scale 0 is the no-effect control and ±100 the full control effect
Excerpt: NIH Molecular Libraries Probe Production Centers Network [MLPCN] NIH Chemical Genomics Center [NCGC] MLPCN Grant: 1 R03 MH085686-01 Assay Submitter (PI): Beller, Mathias; Max-Planck-Institut fur Biophysikalische Chemie NCGC Assay Overview: Storing lipids as a reservoir for energy or the anabolism of elementary metabolites is a common feature of probably all cells and is conserved from bacteria to humans. The universal cellular lipid storage organelle is the so-called lipid storage droplet (LD). Although ubiquitous, LDs share a simple structure composed of a hydrophobic core that harbors the storage lipids, which is shielded by a droplet-specific phospholipid monolayer to which proteins are attached. The current model of LD biogenesis involves an incorporation of the lipid core into the membrane leaflets of the endoplasmic reticulum (ER) followed by a subsequent budding-like maturation of a LD, which ultimately pinches off. Once released, LD volume can increase by localized lipogenesis or fusion of existing droplet. Storage lipids are re-mobilized enzymatically by lipase activity. Lipase regulation in the adipocyte is heavily studied and involves multiple components including catecholamine signaling, the LD-associated proteins Perilipin and comparative gene identification (CGI-58) and at least two lipases named hormone sensitive lipase (HSL) and adipocyte triglyceride lipase (ATGL). LD regulation outside of the adipocyte is poorly understood and only few components are known. However, there is an urgent need to learn more about ectopic fat depots as mislocalized storage of lipids, for example in the liver or muscle, is an eminent health problem associated with insulin resistance or the metabolic syndrome. We developed a laser-scanning cytometer assay to enable 1,536-well screening and combined the results of the small molecules screen with an RNAi database based on lipid storage.
Triacsin C (Sigma-Aldrich T-4540), an inhibitor of long-chain fatty acyl CoA synthetase that blocks synthesis of triglycerides, was used as a positive control for lipid under-storage. A total of 23 nL of compound solution of different concentrations were transferred to the assay plates using a Kalypsys pin tool equipped with a 1,536-pin array containing 10-nL slotted pins (FP1S10, 0.457-mm diameter, 50.8 mm long; V&P Scientific). One microliter of oleic acid (400 uM) was added, and the plate was lidded with stainless steel rubber gasket lined lids containing pinholes. […] Fluorescence was detected by excitation of the fluorophores with a 488-nm laser on an Acumen Explorer (TTP Lab Tech). The total intensity in channel 2 (500-530 nm) reflected lipid droplet accumulation. Cells were detected using channel 3 (575-640 nm) with 5-um width and 100-um depth filters. The ratio of the number of objects in PMT channel 2 over the number of objects in PMT channel 3 was also calculated. Percent activity was computed relative to an internal control (100% inhibited lipid droplet deposition due to the presence of 20 uM Triacsin C), which was added to 32 wells/plate.
Potency means the concentration at half of the fitted maximal effect.

Row | Compound | lipid storage change, negative = inhibition | cell number change [%] | Potency | outcome
1 | COc1ccc(CC(=O)Nc2cccc3c2CCCC3)cc1 | -15.9% (inactive) | -12.6 | – | –
2 | Cn1c(Cn2c3ccccc3c3ccccc32)n[nH]c1=S | 2.12% (inactive) | -6.36 | – | –
3 | N#CC1=C(Nc2ccccc2)SC=C(c2ccc(Cl)c(Cl)c2)N=C1N1CCOCC1 | 6.25% (inactive) | -15.3 | – | –
4 | CC(C)n1cnc2c(Nc3cccc(Cl)c3)nc(NCCCO)nc21 | -22.1% (inactive) | 1.01 | – | –
5 | COc1ccccc1C1(CC(=O)O)CCOC(C(C)C)C1 (stereo not given) | -17.5% (inactive) | -4.59 | – | –
6 | O=C(c1ccccc1)N(Cc1ccc(F)cc1)Cc1nc2ccccc2c(=O)[nH]1 | 4.2% (inactive) | -10.1 | – | –
7 | O=C(Nc1ccc(S(=O)(=O)N2CCCC2)cc1)c1ccc(CN2CCOCC2)cc1 | -12.9% (inactive) | 0.801 | – | –
8 | CCS(=O)(=O)Nc1cccc(-c2ccc3nnc(-c4cccnc4)n3n2)c1 | – | -27 | 5.8 µM (active) | –
9 | CC[C@@H](NS(=O)(=O)c1ccc(C)cc1)C(=O)Oc1ccc2c3c(c(=O)oc2c1)CCC3 | -5.22% (inactive) | 4.66 | – | –
10 | O=C(N/N=C/c1ccc([N+](=O)[O-])o1)C(=O)Nc1ccc(C(=O)O)cc1 | – | 8.32 | – | inactive
11 | CSCCNC(=O)Nc1c(-c2c(Cl)cccc2Cl)noc1C | 2.52% (inactive) | – | – | –
12 | N#C/C(=C/c1ccccc1)C(=O)NCc1ccccc1 | – | 18.6 | 2.59 µM (active) | –
13 | O=C(COC(=O)c1nc(Cl)c(Cl)c(Cl)c1Cl)NCc1ccccc1 | -15.2% (inactive) | -8.84 | – | –
14 | COc1ccccc1-c1nnc(SCC(=O)Nc2ccc(S(N)(=O)=O)cc2)n1N | -0.686% (inactive) | 6.66 | – | –
15 | CC1CCCC(C)N1C(=O)Cn1cc(C#N)c2ccccc21 (stereo not given) | 19.1% (inactive) | 9.53 | – | –
16 | C[C@H](NC(N)=O)C(=O)Nc1ccc2c(c1)OCO2 | -4.55% (inactive) | -6.18 | – | –
17 | CCOc1ccc(-c2ccc(NS(=O)(=O)c3ccc([N+](=O)[O-])cc3)cc2)nn1 | – | 0.33 | – | inactive
18 | O=C(Nc1ccc2nc3n(c(=O)c2c1)CCCCC3)c1ccccn1 | 7.43% (inactive) | -14.9 | – | –
19 | COC(=O)c1ccc(-c2nc(O)c(C)s2)cc1 | – | – | – | inactive
20 | Cc1ccc(Cc2cnc(NC(=O)c3cccs3)s2)cc1 | -11.2% (inactive) | -12.1 | – | –
21 | COc1ccc(NS(=O)(=O)c2cc(NC(=O)COc3ccccc3F)ccc2OC)cc1 | – | -1.34 | 1.64 µM (active) | –
22 | CCOC(=O)c1[nH]c(C)c(C(=O)NC2CCCCC2)c1C | 2% (inactive) | -4.45 | – | –
23 | COCCCNC(=S)Nc1ccc2nc(N3CCOCC3)cc(C)c2c1 | 1.62% (inactive) | 0.741 | – | –
24 | CC(Oc1ccc(-c2ccccc2)cc1)C(=O)N1CCOCC1 (stereo not given) | – | 17.9 | 2.91 µM (active) | –
25 | CCOc1ccc(CO/N=C/c2c(C)[nH]c(=O)[nH]c2=O)cc1 | -2.43% (inactive) | 3.8 | – | –

Row | Compound | lipid storage change, negative = inhibition | cell number change [%] | Potency | outcome
26 | CC(=O)Nc1ccc(OC(=O)c2cc([N+](=O)[O-])ccc2Cl)cc1 | -0.987% (inactive) | – | – | –
27 | Cc1nn(C)cc1-c1csc(N)n1 | -5.77% (inactive) | 19 | – | –
28 | CCOc1ncccc1C(=O)N(CC)CC(=O)Nc1ccc(NC(C)=O)cc1 | 8.07% (inactive) | 4.04 | – | –
29 | CN1CCN(C(=O)c2cc(Cl)ccc2NC(=O)c2ccc(Cl)cc2Cl)CC1 | -0.54% (inactive) | – | – | –
30 | O=S(=O)(/N=C(/Nc1ccccc1F)c1ccccc1)c1ccccc1 | – | – | – | inactive
31 | COc1ccc([C@@H]2C[C@@H](c3ccccc3)Oc3cc(OC)c(OC)c(OC)c32)cc1 | -12.6% (inactive) | -1.66 | – | –
32 | O=C1Nc2c(c(=O)[nH]c(=O)n2-c2ccccc2)C(C(F)(F)F)(C(F)(F)F)N1 | – | -18.7 | 25.9 µM (active) | –
33 | COc1ccc(/C=C/c2c([N+](=O)[O-])c(=O)n(C)c(=O)n2C)cc1OC | 7.09% (inactive) | -10.8 | – | –
34 | Cc1ccc(OCC(O)CN2CCN(CCO)CC2)c(C)c1 (stereo not given) | – | 3.63 | – | inactive
35 | COc1ccc(C(=O)NNC(=O)COc2ccc(Cl)cc2)c(OC)c1 | – | 4.95 | – | inactive
36 | COc1ccc(/C=C(/C#N)C(=O)NC2CCCCC2)cc1Br | 8.79% (inactive) | -11.6 | – | –
37 | CCCCN(C(=O)c1cccc(S(=O)(=O)N2CC(C)OC(C)C2)c1)c1c(N)n(CC(C)C)c(=O)[nH]c1=O (stereo not given) | 17% (inactive) | – | – | –
38 | O=C1CNC(=O)N1CC(=O)N1CCCc2ccccc21 | – | -34.5 | 29.1 µM (active) | –
39 | Cc1ccc(SC(C)C(=O)Nc2c(C)n(C)n(-c3ccccc3)c2=O)cc1 (stereo not given) | – | – | – | inactive
40 | O=C(CN1C(=O)CCC1=O)Nc1cccc(NC(=O)CN2C(=O)CCC2=O)c1 | -8.67% (inactive) | -5.66 | – | –
41 | CN(CC1CCCO1)S(=O)(=O)c1ccc(C(=O)Nc2ccc([N+](=O)[O-])cc2)cc1 (stereo not given) | – | -17.5 | 12.6 µM (active) | –
42 | Cc1ccc(OCc2ccc(C(=O)NCC3CCCO3)cc2)cc1 (stereo not given) | 8.3% (inactive) | 13.4 | – | –
43 | O=C(N/N=C/c1c[nH]c2ccccc12)c1ccn(Cc2ccc(Cl)cc2Cl)n1 | -4% (inactive) | -11.1 | – | –
44 | CCN(CC)S(=O)(=O)c1ccc(S(=O)(=O)N2CCCC2)cc1 | -3.92% (inactive) | 4.33 | – | –
45 | COc1ccc(CC(=O)NNC(=O)COc2ccc(Br)cc2C)cc1OC | 14.4% (inactive) | 1.07 | – | –
46 | COCCN(C(=O)CSc1nc2ccc(C)cc2[nH]1)c1c(N)n(Cc2ccccc2)c(=O)[nH]c1=O | -7.36% (inactive) | -11.3 | – | –
47 | CCOC(=O)N1CCN(S(=O)(=O)N2CCCC(C(=O)NCCc3ccc(OCC)c(OCC)c3)C2)CC1 (stereo not given) | – | – | 4.61 µM (active) | –
48 | NC(=O)c1c(NC(=O)c2ccccc2F)sc2c1CCCC2 | – | -10.7 | 1.64 µM (active) | –
49 | CCc1cccc(NC(=O)c2ccc3c(=O)n4c(nc3c2)CCCCC4)c1 | 5.18% (inactive) | -2.31 | – | –
